Most compounds without a hit are left out; they make up all but 2.4% or so of the library.
CHT PAM – human CHT allosteric activation. Q9GZV3. CHT-expressing cells, membrane potential dye, choline EC20; stronger effect = higher value; LV-AA mutant CHT in HEK293 cells. B-score at 10 µM. 310,000 compounds, 0.49% hits. AID 488977;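 active = initial fluorescence not abnormally high and integrated response B-score, plate-corrected, over 3 SD above library mean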
Target sequence (Q9GZV3 whole entry, looked up): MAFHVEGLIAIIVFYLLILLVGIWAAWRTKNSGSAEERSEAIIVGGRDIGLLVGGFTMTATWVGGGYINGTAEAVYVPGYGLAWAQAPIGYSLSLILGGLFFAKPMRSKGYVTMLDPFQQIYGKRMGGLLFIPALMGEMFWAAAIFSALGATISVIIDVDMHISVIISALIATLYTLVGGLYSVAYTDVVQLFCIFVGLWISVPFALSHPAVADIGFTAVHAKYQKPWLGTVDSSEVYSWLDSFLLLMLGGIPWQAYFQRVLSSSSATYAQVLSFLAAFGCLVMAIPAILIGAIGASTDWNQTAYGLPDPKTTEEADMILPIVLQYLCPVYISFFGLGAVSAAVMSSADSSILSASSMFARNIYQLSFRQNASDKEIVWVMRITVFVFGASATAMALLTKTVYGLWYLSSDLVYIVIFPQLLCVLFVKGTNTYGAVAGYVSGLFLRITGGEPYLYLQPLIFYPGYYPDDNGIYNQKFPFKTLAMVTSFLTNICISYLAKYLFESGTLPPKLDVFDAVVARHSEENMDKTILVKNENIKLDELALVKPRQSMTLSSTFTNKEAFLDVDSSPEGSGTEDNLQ
TMEM16A inh – inhibitors of mouse TMEM16A calcium-activated chloride channel; normalized B-score (activity score, 25-100; higher = stronger inhibition) at 10 µM; HEK293 TMEM16A/YFP iodide influx fluorescence, ionomycin; 310,000 compounds, 1.2% hits; Q8BHY3;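 active = ratio plate-corrected score three or more library SD toward inhibition, starting fluorescence score within five deviations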;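 note: score derived from kinetic fluorescence span divided by baseline fluorescence per well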
TMEM16A act – activators or potentiators of mouse TMEM16A chloride channel. Q8BHY3. HEK293 TMEM16A/YFP-H148Q/I152L, iodide quench fluorescence; stronger effect = lower value. B-score at 10 µM. 340,000 compounds, 0.3% hits;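 active = fluorescence-ratio B-score plate-corrected deviation score at least 3 library SD below zero, with starting fluorescence score within 5 deviations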;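 note: channel opened by trigger with iodide after compound preincubation; score built on the fluorescence ratio of max minus min over baseline; more negative score means more quench and so TMEM16A activation or potentiation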
CHT inh – inhibits the human high affinity choline transporter | Q9GZV3 | CHT-expressing cells, membrane potential dye, choline response; stronger effect = lower value | B-score at 10 µM | 310,000 compounds, 0.86% hits | AID 488975;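 active = B-score over 3 SD under the library average, and starting fluorescence ratio not unusually high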;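 note: choline stimulus applied at its EC90 after an EC20 pre-addition; B-score computed on integrated fluorescence ratio after choline addition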
TMEM16A reconf – reconfirmed blocker of mouse TMEM16A calcium-activated chloride channel. shares compounds with TMEM16A inh. HEK293 TMEM16A/YFP-H148Q, iodide quench fluorescence; ionomycin added to raise cell calcium. inhibition, % at 10 µM. 2,300 compounds, 39% hits. AID 652189;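 active = mean duplicate percent inhibition, scaled so buffer wells are 0 and the reference blocker 100, over three buffer SD above buffer mean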
TMEM16A Ca cntr – counter-screen for TMEM16A inhibitors: effect on calcium mobilization | shares compounds with TMEM16A inh | TMEM16A/YFP HEK293, Fluo4 calcium mobilization | calcium response (% of ionomycin), % at 10 µM | 2,300 compounds, 2% hits;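 active = duplicate-averaged calcium signal over 20% of the ionomycin maximum, relative to buffer baseline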;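 note: each well's signal is peak minus trough fluorescence divided by its pre-addition baseline; 0% = buffer wells and 100% = ionomycin wells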
YFP-HEK293 quench – counter-screen for TMEM16A inhibitors: effect in parental YFP-HEK293 cells. shares compounds with TMEM16A inh. iodide YFP quench, ionomycin. YFP ratio F(max-min)/F0 at 10 µM. 2,300 tested, under 10 active. AID 652233;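 active = yellow fluorescent protein signal ratio exceeding the buffer control mean by over 5 SD of those controls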;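 note: ratio is mean of duplicate wells from kinetic YFP trace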
ClC-1 rat inh – selectivity of TMEM16A inhibitors: inhibition of rat ClC-1 chloride channel. ratio percent, % at 10 µM. CHO ClC-1-YFP, iodide influx fluorescence quench; iodide control reads 0, buffer control 100. shares compounds with TMEM16A inh. 2,300 tested, under 10 active;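 active = duplicate-mean ratio percent above the mean of iodide-only control wells, which defines zero, plus 5 of their SD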;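 note: higher percent means stronger block of ClC-1 iodide influx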
* = called active by the depositor; i = inactive; x = not tested or not shown.

SMILES	CHT PAM	TMEM16A inh	TMEM16A act	CHT inh	TMEM16A reconf	TMEM16A Ca cntr	YFP-HEK293 quench	ClC-1 rat inh
Nc1nc2ccc([N+](=O)[O-])cc2[nH]1	i	i	i	i	x	x	x	x
CCCSc1nnc(NC(=O)c2ccco2)s1	i	i	i	i	x	x	x	x
COc1ccc(C(C)=O)cc1CN(c1ccccc1OC)S(=O)(=O)c1cccs1	i	i	i	i	x	x	x	x
COc1ccc(C(=O)Nc2ccc(S(=O)(=O)N3CCc4ccccc43)cc2)cc1	i	100*	i	i	34%*	i	-1.1	-10
Cc1cc(=O)oc2cc(OC(C)C(=O)NCCCn3ccnc3)ccc12 (configuration not stated)	i	i	i	i	x	x	x	x
CCC(=O)Nc1nc(-c2ccc3c(c2)CC(C)N3S(C)(=O)=O)cs1 (configuration not stated)	i	i	i	i	x	x	x	x
CC(=O)c1sc(NC(=O)COc2c(C)cc(Cl)cc2C)nc1C	i	i	x	i	x	x	x	x
CCOC(=O)C(CSCC(=O)c1ccc(Cl)cc1)NC(=O)OC(C)(C)C (configuration not stated)	i	100*	i	i	i	i	-1	-4
Cc1ccc(C(C)C)c(Oc2nnnn2-c2ccccc2)c1	i	25*	i	i	26%*	i	-0.9	-8
CCOC(=O)/C=c1\s/c(=C\c2ccc3cc(OC)ccc3c2)c(=O)n1CC(=O)NCc1ccc2c(c1)OCO2	i	i	i	i	31%*	i	-0.98	17
Cc1nn(-c2ccc(N3CCOCC3)nn2)c(C)c1CCC(=O)Nc1ccccc1	i	i	i	i	x	x	x	x
CCOC(=O)N1CCC(NC(=O)C2CCCN(Cc3nc(-c4cccc(C)c4)oc3C)C2)CC1 (configuration not stated)	i	25*	i	i	i	i	-1.2	-18
COc1ccccc1CNS(=O)(=O)c1ccc(-c2cnc(C3CC3)o2)cc1	i	i	i	i	x	x	x	x
COC(=O)c1cc(-c2cccc([N+](=O)[O-])c2)c2c(=O)[nH]c(=O)n(C)c2n1	i	i	i	i	x	x	x	x
Cc1cc(C(=O)NCC(=O)OCC(=O)Nc2ccc(OC(F)F)cc2)ccc1[N+](=O)[O-]	i	25*	i	i	i	i	-1.2	-2
Nc1ccc(CCc2nc3ccccc3o2)cc1	i	i	i	i	x	x	x	x
CN(C)CCC[C@]1(c2ccc(F)cc2)OCc2cc(C#N)ccc21	i	i	i	i	x	x	x	x
Cc1c(C(=O)Nc2ccc3c(c2)OCCO3)sc2nc(-c3ccccc3)cn12	i	25*	i	i	16%*	i	-0.94	-12
CCCn1nnc(NC(=O)COc2ccc(C3CCCCC3)cc2)n1	i	100*	i	i	44%*	i	-0.98	-9
COc1ccccc1NS(=O)(=O)c1cccc(C(=O)NC2CCN(Cc3ccccc3)CC2)c1	i	100*	i	i	56%*	i	-1	-27
c1ccc(-c2nnc3sc(CN4CCC5(CC4)OCCO5)cn23)cc1	i	i	i	i	x	x	x	x
CC1(C)NC(=O)N(CN2C(=O)NC(C)(C)C2=O)C1=O	i	i	i	i	i	i	-1.1	2
Cc1sc2ncn3ncnc3c2c1C	i	i	i	i	x	x	x	x
CN(Cc1ccccc1)C(=O)COC(=O)c1ccccc1NS(=O)(=O)c1cccc(N)c1	i	i	i	i	x	x	x	x
